Screening results deposited in PubChem by National Center for Advancing Translational Sciences (NCATS).
KB-V1 cytotox: KB-V1 MDR subline cytotoxicity; AID 1347076; KB-V1 MDR cells viability, CellTiter-Glo, 72 h; Potency, µM (highest dose often 46.1 µM), usual class: cytotoxic; 400,000 tested, 3.4% active; also: nearly all actives have a fitted effect of over 60% in size
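Drug-selected KB-V1 cells, grown in DMEM lacking phenol red with 10% FBS, receive compound titrations; after three days at 37 degrees C, surviving cell ATP is quantified by CellTiter-Glo luminescence and responses normalized and curve-fitted.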
KB-3-1 cytotox: kills parental KB-3-1 adenocarcinoma cells; KB-3-1 viability, CellTiter-Glo ATP luminescence, 72 h; Potency, µM (series often up to 46.1 µM), most hits filed as cytotoxic; 400,000 tested, 1.4% active; AID 1347075; also: nearly all actives have a fitted effect of over 60% in size
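Luminescent ATP read-out (CellTiter-Glo) measures survival of drug-naive KB-3-1 cells after 72 h compound exposure at 37 °C. Titration series was screened from lowest to highest concentration, with DMSO vehicle plates as background controls.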
HT1080 IDH1KD tx: toxicity to HT-1080 IDH1 knockdown cells (counter line) | HT-1080 IDH1 knockdown viability, ATP luminescence, 48 h | Potency, µM (top dose mostly 46.1 µM), usual class: cytotoxic | 360,000 tested, 2% active
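Luminescent ATP read-out (CellTiter-Glo, 10 min at room temperature) after 48 h compound exposure at 37 °C gave viability of IDH1-knockdown HT-1080 cells. Activity was normalised to DMSO and cell-free wells, then fitted as concentration-response curves.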
HT1080NT lethal: kills 2HG-producing HT-1080-NT fibrosarcoma cells; 360,000 tested, 1.6% active; Potency, µM (top dose mostly 46.1 µM), most hits filed as cytotoxic; HT-1080-NT fibrosarcoma viability, CellTiter-Glo ATP luminescence, 48 h;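 also: NT is the 2HG producing partner of a matched IDH1 knockdown line; nearly all actives have a fitted effect of over 55% in size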
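Compounds were tested in concentration-response format on HT-1080-NT cells for 48 hours at 37 degrees C. Cell viability came from CellTiter-Glo luminescence; curves were classified by r2, response magnitude and activity.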
SW480 rerep: inducers of DNA re-replication in SW480 colon cancer cells; SW480 DNA re-replication, Hoechst DNA content imaging, 48 h; 340,000 tested, 1.8% active; Potency, µM (top dose mostly 46.1 µM), usual class: activators; also: nearly all actives have a fitted effect of over 55% in size
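Per well, 250 cells were exposed to pinned compound for 48 hr. Nuclear DNA was visualised with Hoechst (40 min, 37 C) and total object intensity recorded by fluorescence scanning.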
MCF10A rerep: inducers of DNA re-replication in MCF 10A breast cells. MCF 10A DNA re-replication, Hoechst nuclear intensity, 48 h. Potency, µM (highest dose often 46.1 µM), most hits filed as activators. 350,000 tested, 2.9% active; also: nearly all actives have a fitted effect of over 50% in size
Hits are given with their value; 0 = inactive; ? = inconclusive; - = not tested or not shown; ! = repeats disagree; [ ] = dose if it differs, or a comment. Hits are enriched below; roughly 8% of the tested compounds scored in any of these assays. Calls follow the shape of the dose curve; as a rule, active = well fitted curve in the direction sought with a large enough effect; inconclusive = small, poorly fitted or top-dose-only effect, or another doubt; inactive = no such curve, though single readings can be large; an effect the other way counts as inactive or inconclusive.

SMILES | KB-V1 cytotox | KB-3-1 cytotox | HT1080 IDH1KD tx | HT1080NT lethal | SW480 rerep | MCF10A rerep
Nc1nn2cc(-c3ccccc3)nc2c2ccccc12 | 16.4µM | 0 | ? | ? | 0 | 0
COC(=O)c1ccc(OCC(O)Cn2nnc3ccccc32)cc1 (configuration not stated) | 23.1µM | 0 | 0 | 0 | 0 | 0
COc1ccc2c(C#CCCO)c(-c3ccc(S(C)(=O)=O)cc3)sc2c1 | 0 | 0 | ? | ? | ? | 21µM
Cc1ccc(S(=O)(=O)N(C)CC(=O)O/N=C(\N)c2ccc([N+](=O)[O-])cc2)cc1 | ? | 0 | 0 | 0 | 0 | 0
COc1ccc(C(=O)Nc2ccc(S(=O)(=O)N(Cc3ccccc3)c3ccccc3)cc2)cc1 | 2.31µM | 0 | - | - | - | -
COc1cccc(CN(C)S(=O)(=O)c2c(C)noc2C)c1OC | 0 | 0 | 0 | 0 | 0 | 0
O=C(C1CC1)N1CCC(c2nc(-c3ccc(S(=O)(=O)NCC4CCCO4)cc3)no2)CC1 (configuration not stated) | ? | ? | 0 | ? | 0 | 0
CCOC(=O)c1sc(NC(=O)Nc2ccccc2Cl)cc1C | 20.6µM | ? | 0 | 0 | 0 | ?
COc1cc(CNCc2ccccn2)ccc1OCc1ccc(Cl)cc1Cl | ? | ? | 21µM | 23µM | ? | 0
CC(C)Oc1ccc(/C=N/NC(=O)C2CCCN2S(=O)(=O)c2ccc(Cl)cc2)cc1 (configuration not stated) | ? | 0 | 0[9.24 µM] | 0 | 0 | 0
COc1ccc(NS(=O)(=O)c2cccc(NC(=O)CCC(=O)c3ccc(Cl)cc3)c2)cc1 | 18µM | 0 | ? | 0 | 0 | ?
COc1ccccc1N1CCN(C(=O)/C=C/c2ccc(C)cc2)CC1 | 16µM | 0 | 0 | 0 | 0 | 23µM
Fc1ccccc1/C=C1\CCCC2=C1Nc1nnnn1C2c1ccccc1F (configuration not stated) | 0 | 0 | 10µM | 13µM | 0 | ?
COc1ccccc1NC(=O)c1csc2c1CCCC2 | 16µM | 0 | 0 | 0 | 0 | 0
CCOC(=O)c1c(C)[nH]c(C)c1C(=O)CSc1nc2ccccc2n1CC | 0 | 0 | 0 | 0 | 0 | 0
COCCC(=O)N1CCC(n2nccc2NC(=O)CCc2ccccc2)CC1 | 0 | 0 | 0 | 0 | 0 | 0
Cc1ccc(S(=O)(=O)c2c(C)nn(C(C)(C)C)c2OC(=O)c2cccs2)cc1 | 0 | 0 | 26µM | 23µM | 0 | 18µM
CCOc1ccc(NC(=S)NC23CN4CN(CN(C4)C2)C3)cc1 | 0 | 0 | 0 | 0 | 0 | 0
NC(=S)Cc1ccccc1Cl | 0 | 0 | 0 | 0 | 18µM | 0
CCC1=Nc2cc(C(=O)NCC3CCCO3)ccc2Sc2ccc(Cl)cc21 (configuration not stated) | 0 | 9.2µM | 16µM | ? | ? | 12µM
CCOc1ccc(CNC(=O)CCS(=O)(=O)Cc2ccc(C)cc2)cc1OC | 0 | 0 | 0 | 0 | 0 | 0
COc1cc(CNCCCN2CCOCC2)ccc1OCC(=O)Nc1cccc(C(F)(F)F)c1 | 0 | 0 | ? | ? | ? | ?
Oc1cc(Nc2ccccc2)cc2cccnc12 | ? | ? | - | - | 0 | ?
COc1ccc(CNC(=O)c2ccccc2SC)cc1 | 0 | 0 | 0 | 0 | 0 | 0
CC1NC(=O)c2cc3ccccc3cc2-n2c1nc1cc(F)ccc1c2=O (configuration not stated) | 0 | 0 | 0 | 0 | - | -
CCOc1ccc(S(=O)(=O)NCc2cccnc2)cc1NC(=O)c1ccccc1 | 0 | 0 | 0 | ? | 0 | 0
CC(C=NNC(=O)C(=O)NN=CC(C)=Cc1ccccc1)=Cc1ccccc1 | 0 | 0 | 0 | 0 | ? | 0
Cc1ccc2nc3sc(C(=O)N4CCCc5ccccc54)c(N)c3cc2c1 | 6.5µM | ? | 0 | 0 | 3.7µM | ?
CC(=O)c1cccc(NC(=O)c2sc3nc4n(c(=O)c3c2C)CCCC4)c1 | 0 | 0 | 0 | 0 | 9.2µM | 0
Cc1ccc(S(=O)(=O)N2CCN(C(=O)COC(=O)Cc3ccc(F)cc3)CC2)c(C)c1 | 0 | 0 | 0 | 0 | 0 | 0
